Source: PubChem
In the library only some 9.8% were active in any assay of this set; here they are far more common.
ALDH1A1 inh: inhibitors of human aldehyde dehydrogenase 1A1. 7.3% of 220,000 active. AID 1030. Potency, µM (highest dose often 75.3 µM), inactives show at the highest dose activity, negative = inhibition, hits mostly inhibitors. Purified ALDH1A1, NADH fluorescence, propionaldehyde substrate. P00352; active = well fitted inhibition curve with a large enough effect, not every such curve was filed as active; inconclusive = small, poorly fitted or top-dose-only effect, or another doubt; inactive = no such curve, though single readings can be large or run the other way;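 also: potency is read from the fitted curve at half-maximal effect; plate controls were no enzyme wells and a reference inhibitor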
HTT aggregate: mutant huntingtin aggregation inhibition. PC12 HttQ103-GFP aggregates, Acumen cytometry, 40 h. Potency, µM (titrated, usually from 46.1 µM), for inactives: top-dose activity change, negative = inhibition, most hits filed as inhibitors. 1.1% of 220,000 active. AID 1688; also: potency is read from the fitted curve at half-maximal effect; % is scaled to controls: 0 for no effect and ±100 for the full control effect; nearly all actives have a fitted effect of over 60% in size
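Read-out: GFP aggregate count by laser scanning cytometer (488 nm excitation, 500-530 nm emission, 1–25 µm objects >6 SD above background). Cells: PC12, inducible HTTex1-Q103-GFP, 100 nM tebufenozide; compounds titrated.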
CBFb RUNX1 block: inhibitors of human CBF-beta and RUNX1 interaction; Q01196+Q13951; AlphaScreen CBFb-His/RUNX1-biotin binding, biochemical; Potency, µM (titrated, usually from 59.8 µM), without a hit: at the top dose activity, negative = inhibition, usual class: inhibitors; 230,000 tested, under 10 active; AID 1477; also: % of control where 0% means no effect
Target sequence (Q01196 whole entry, looked up): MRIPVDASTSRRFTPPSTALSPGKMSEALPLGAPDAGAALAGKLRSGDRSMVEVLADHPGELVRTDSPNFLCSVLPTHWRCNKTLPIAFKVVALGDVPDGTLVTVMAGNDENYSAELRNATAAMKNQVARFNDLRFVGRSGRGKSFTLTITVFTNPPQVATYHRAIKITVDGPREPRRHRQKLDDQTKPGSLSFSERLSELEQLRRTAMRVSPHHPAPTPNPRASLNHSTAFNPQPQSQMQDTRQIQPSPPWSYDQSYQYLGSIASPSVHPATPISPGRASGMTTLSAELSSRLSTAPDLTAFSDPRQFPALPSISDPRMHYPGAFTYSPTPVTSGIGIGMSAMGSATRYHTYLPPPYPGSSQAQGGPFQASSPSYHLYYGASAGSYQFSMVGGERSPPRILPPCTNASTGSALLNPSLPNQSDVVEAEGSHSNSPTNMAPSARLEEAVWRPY
Target sequence (Q13951 whole entry, looked up): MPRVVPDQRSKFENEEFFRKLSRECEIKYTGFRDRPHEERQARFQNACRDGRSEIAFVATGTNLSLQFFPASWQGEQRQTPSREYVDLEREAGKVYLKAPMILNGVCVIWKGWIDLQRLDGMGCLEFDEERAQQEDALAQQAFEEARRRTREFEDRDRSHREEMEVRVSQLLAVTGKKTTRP
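AlphaScreen proximity signal reports loss of binding between His-tagged CBF-beta and biotin-labelled RUNX1, each at 30 nM. Proteins are pre-associated for 20 minutes, compounds added for 15 minutes, then beads for 90 minutes, all at ambient temperature.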
HTT ATP protect: cytoprotection in Huntington HTT-Q103 PC12 cell model; 0.14% of 230,000 active; Potency, µM (highest dose often 56.4 µM), for inactives: cytoprotection (ATP increase), actives largely listed as activators; PC12 HTT-Q103 induced, cytoprotection, ATP luminescence, 40 h; also: potency is read from the fitted curve at half-maximal effect; % of control where 0% means no effect; nearly all actives have a fitted effect of over 45% in size
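Rat PC12, Q103 Htt exon1-GFP fusion, ecdysone promoter; tebufenozide inducer 100 nM final; compound titration; qHTS, 1500 cells/well; ATPlite luminescent read.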
HPGD block: inhibitors of human 15-hydroxyprostaglandin dehydrogenase (HPGD); P15428; purified HPGD, NADH fluorescence kinetic, PGE2 substrate; Potency, µM, inactives show top-dose activity change, negative = inhibition, actives largely listed as inhibitors; 4.3% of 150,000 active; active = well fitted inhibition curve with a large enough effect, not every such curve was filed as active; inconclusive = small, poorly fitted or top-dose-only effect, or another doubt; inactive = no such curve, though single readings can be large or run the other way; also: potency is read from the fitted curve at half-maximal effect; % is scaled to controls: 0 for no effect and ±100 for the full control effect
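NADH formation kinetics: reaction with 30 uM PGE2 and 1 mM NAD+ (final), 20 nM enzyme, Tris-HCl pH 8 with Tween 20, after 15 min compound preincubation at room temperature. Fluorescence change, last versus first of five reads.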
KDM4E inh: inhibitors of human JMJD2E histone demethylase; B2RXH2; JMJD2E catalytic domain, FDH-coupled NADH fluorescence (FDH is formaldehyde dehydrogenase); Potency, µM (highest dose often 57.1 µM), without a hit: at the highest dose activity change, negative = inhibition, usual class: inhibitors; 1.6% of 230,000 active; AID 2147; active = well fitted inhibition curve with a large enough effect, not every such curve was filed as active; inconclusive = small, poorly fitted or top-dose-only effect, or another doubt; inactive = no such curve, though single readings can be large or run the other way;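 also: potency is read from the fitted curve at half-maximal effect; 0% = wells with enzyme and -100% = buffer wells without enzyme; nearly all actives have a fitted effect of over 50% in size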
Active calls of the source: *; ? = inconclusive; nt = no result shown; ! = not confirmed by another sample; [ ] = another dose, or the depositor's remark. Unless noted, calls follow the shape of the dose curve; as a rule, active = well fitted curve in the direction sought with a large enough effect; inconclusive = small, poorly fitted or top-dose-only effect, or another doubt; inactive = no such curve, though single readings can be large; an effect the other way counts as inactive or inconclusive.

SMILES | ALDH1A1 inh | HTT aggregate | CBFb RUNX1 block | HTT ATP protect | HPGD block | KDM4E inh
CCn1c(O)c(C=NCc2cccs2)c(=O)n(CC)c1=S | ? | -9.2%[9.22 µM] | 2.5% | -35.4% | -24.4% | -5.1%
COc1ccc(NC(=O)c2c(C)nn(Cc3ccccc3Cl)c2Cl)cc1Cl | 5.6% | 25.5% | -5.5% | -4.6%[1.9 µM] | -8.1% | 1.0%
O=C(c1csc2c1CCCCC2)N1CCC2(CC1)OCCO2 | 8.91µM* | 22.3% | 3.0% | -3.9% | ? | -0.7%
O=C(c1cc2c(s1)CCCC2)N1CCC2(CC1)OCCO2 | 11.2µM* | -9.6% | 12.5% | -21.2%[0.074 µM] | 25.1µM* | -2.4%
C1CCc2nnnn2CC1 | -7.3% | -2.5% | 10.0% | ? | -7.1% | 2.1%
CN1CCN(c2ccc([N+](=O)[O-])cc2Cl)CC1 | -4.8% | 0.5%[9.22 µM] | 1.9% | ? | nt | -3.7%
NCCc1cc(O)c(O)cc1O | -14.3% | 3.0% | nt | -77.4% | -16.1% | 6.31µM*
NCC1O[C@@H](O[C@H]2C(O)C(O[C@@H]3C(O[C@H]4OC(CO)C(O)C(O)C4N)C(N)CC(N)[C@H]3O)O[C@@H]2CO)C(N)C(O)C1O (some centres not stated) | 3.7% | nt | ? | -42.6% | 1.9% | 5.4%
Cc1ccc(S(=O)(=O)N[C@@H](CCCCN)C(=O)CCl)cc1 | 8.91µM* | -7.7% | -2.8% | -12.8% | ? | -1.3%
COc1ccc(C(=O)O)cc1OC | -8.5% | nt | 21.5% | -91.1% | -3.0% | -7.2%
CC1=C2C(=O)C3C(CC=C4C[C@@H](O)CC[C@@]43C)[C@@H]2CC[C@]12O[C@@H]1C[C@H](C)CN[C@H]1C2C (some centres not stated) | nt | nt | 11.2% | nt | nt | nt
COc1ccc(N(CC(=O)Nc2cccc(SC)c2)S(C)(=O)=O)cc1Cl | 14.1µM* | 7.7%[9.22 µM] | 4.2% | 1.1% | ? | -1.0%
CC1=NN(c2ccc(S(=O)(=O)O)cc2C)C(=[OH+])[C@H]1N=Nc1cc(S(=O)(=O)O)ccc1C(=O)O.O.[Cr] | ? | nt | nt | 9.0%[10 µM] | -15.9% | nt
CC1CN(c2ccc([N+](=O)[O-])cc2Cl)CCN1 (configuration not stated) | 15.8µM* | -8.8% | -2.6% | -16.7% | nt | -3.9%
COc1cc2c(cc1OC)-c1c(O)c(OC)cc3c1[C@@H](C2)N(C)CC3 | nt | nt | nt | -21.9% | nt | nt
Cc1cc(C)c(Cn2c(C(=O)O)c(C=O)c3ccccc32)c(C)c1 | 14.1µM* | 17.1% | -2.9% | -40.3% | nt | -6.3%
CC1=C(O)C(=O)C=C2C1=CC=C1[C@]2(C)CC[C@@]2(C)C3C[C@](C)(C(=O)O)CC[C@@]3(C)CC[C@@]12C (some centres not stated) | -5.8% | nt | 15.3% | nt | 2µM* | ?
C=CCOC(C)=O | -0.7% | nt | -23.8%[21.7 µM] | -13.3% | -8.0% | nt
O=C(O)CN1CCN(CC(=O)O)CC(=O)[O][Hg][O]C(=O)C1 | 1.58µM* | nt | nt | -44.8%[10 µM] | 0.0398µM* | nt
CCn1cc(C(=O)O)c(=O)c2cc(F)c(N3CCNCC3)cc21 | ? | ? | 5.5% | -31.0% | -22.9% | 15.8µM*
O=C(O)[C@H]1CCN1 | nt | nt | nt | -2.6%[1.9 µM] | nt | nt
CN1C2CC(=O)CC1C(O)C2 (configuration not stated) | nt | nt | 11.3% | nt | nt | nt
CC1CC(=O)O1 (configuration not stated) | 8.9% | nt | 1.5%[21.7 µM] | -45.5% | -1.3% | nt
COc1cc(OC)c(OC)cc1/C=C1\C(=O)NC(=O)N(Cc2ccccc2)C1=O | ? | -20.5% | 1.8% | -36.5% | nt | ?
Brc1cccc(-c2ccccc2)c1 | 10.4% | nt | -2.7%[21.7 µM] | -32.4% | -2.1% | nt
SMILES | ALDH1A1 inh | HTT aggregate | CBFb RUNX1 block | HTT ATP protect | HPGD block | KDM4E inh
CCn1c(O)c(C(=O)CC2NCCc3ccccc32)c(=O)n(CC)c1=S (configuration not stated) | 1.26µM* | -4.0% | 26.4% | -41.7% | -13.5% | -10.0%
O=C1NC(=O)N(Cc2ccco2)C(=O)/C1=C\c1cccn1CCOc1ccc(Cl)cc1 | -3.5% | 22.1% | ? | -6.2%[10 µM] | -21.8% | 3.5%
COc1ccc(N2C(=O)/C(=C/c3cccs3)C(=O)NC2=S)cc1 | nt | -0.9%[9.22 µM] | 4.4% | -3.4%[10 µM] | nt | ?
CCN1C(=O)/C(=C/c2ccc(N(CC)CC)cc2OC)C(=O)NC1=S | 10µM* | -4.2%[9.22 µM] | ? | 4.0%[10 µM] | nt | ?
Cc1ccc(S(=O)(=O)NCCC(=O)Nc2ccc(Cl)cc2C(=O)c2ccccc2)cc1 | ? | 18.6% | -3.4% | -11.2%[10 µM] | -10.2% | 4.1%
Clc1nc(Cl)nc(Nc2ccccc2Cl)n1 | -0.9% | nt | 22.3%[21.7 µM] | -8.2% | -3.0% | nt
O=C(O)c1cc(O)c(O)c(O)c1 | 2µM* | 10.5% | -12.1% | -345.9% | 7.08µM*! | 0.355µM*
CC1(C)C(=O)CC[C@]2(C)C3C(=O)C=C4[C@H]5C[C@@](C)(C(=O)O)CC[C@]5(C)CC[C@]4(C)[C@]3(C)CC[C@@H]12 (some centres not stated) | nt | -18.0%[9.22 µM] | ? | -5.2%[10 µM] | nt | -0.6%
Cc1o[nH]c(=O)c1C[C@H](N)C(=O)O | -4.2% | nt | 2.5% | 11.1% | 3.7% | -8.7%
CCCCC[CH2][Hg][S]C1=C2N=CNC2NC(N)=N1 (configuration not stated) | 0.316µM* | nt | nt | nt | 0.708µM* | nt
COc1cc(C(C#N)N2CCOCC2)ccc1O (configuration not stated) | 14.1µM* | 2.1% | -10.9% | 1.0%[10 µM] | nt | ?
Cc1ccc(-n2c(-c3nn(C)c(C)c3Cl)n[nH]c2=S)cc1 | 31.6µM* | 27.0% | 0.1% | -17.6% | 28.2µM* | 5.2%
O=C1NC(=S)N(Cc2ccco2)C(=O)/C1=C\c1cccs1 | 17.8µM* | -1.6% | nt | ? | nt | 14.1µM*
C=CCN1C(=O)/C(=C/c2cccs2)C(=O)NC1=S | 8.91µM* | -0.7% | -5.0% | 34.6%[10 µM] | 3.16µM* | -4.4%
O=Cc1c(C(=O)O)n(Cc2ccccc2Cl)c2ccccc12 | ? | -14.2% | 2.5% | 13.2% | nt | -7.2%
CCOC(=O)c1ccc(N2C(=O)CC(N3CC=C(c4ccc(F)cc4)CC3)C2=O)cc1 (configuration not stated) | 3.55µM* | 20.3% | 10.3% | -23.9% | 28.2µM* | 14.1µM*
CCOc1cc(-c2c(C#N)c(=O)[nH]c3c2c(C)nn3-c2ccc(F)cc2)ccc1O | ? | 12.6µM* | 3.0% | 1.3% | ? | ?
COc1cc(C(C#N)N2CCCCC2)ccc1O (configuration not stated) | ? | -4.4% | 8.1% | -2.7% | -14.2% | -29.5%
C=CCN1C(=O)NC(=O)/C(=C/c2cc3c4c(c2)CCCN4CCC3)C1=O | 0.891µM* | -25.9% | -19.5% | nt | 14.1µM* | 20µM*
CC(C)(OOC(C)(C)c1ccccc1)c1ccccc1 | 7.2% | nt | 10.9%[21.7 µM] | -8.0% | -10.2% | nt
C=C(Cl)Cl | -5.5% | nt | -9.3%[21.7 µM] | -9.1% | -4.5% | nt
CN(N=O)c1ccc(O)c(O)c1 | 15.8µM* | nt | nt | -8.4%[1.9 µM] | 8.91µM* | 10µM*
